Assay results: the supplement of paper PMC4100887
Counter-ions that a name gives are not always drawn. ± gives the standard deviation of the averaged measurements.

Assays:
IMR-90 = test: relative cell viability (ATPlite) vs untreated control (fraction); higher = less toxic; conditions: 1 µM; 72 h
K562 [1] = test: as above; conditions: 1 µM; 72 h
K562 [2] = test: relative cell viability (ATPlite) vs untreated control, with imatinib (fraction); higher = less toxic; conditions: 1 µM; 72 h; imatinib 0.125 µM

Compound	relative cell viability (IMR-90)	relative cell viability (K562 [1])	relative cell viability (K562 [2])
Fc1ccc(-c2nc3n(c2-c2ccncc2)CCS3)cc1	0.999 ± 0.12	0.845 ± 0.071	0.737 ± 0.058
COc1ccc2c(c1)c1c3c(c4c5ccccc5n(C)c4c1n2CC(O)CN(C)C)C(=O)NC3=O (stereo unspecified) [Gö 7874, Hydrochloride]	0.87 ± 0.034	0.901 ± 0.025	0.775 ± 0.031
Nc1nccc(-c2c(-c3ccc(F)cc3)ncn2C2CCNCC2)n1	0.923 ± 0.084	0.755 ± 0.05	0.662 ± 0.046
COc1cc2ncnc(Nc3ccc(NC(=O)c4ccccc4)cc3)c2cc1OC [Aurora Kinase Inhibitor II]	0.92 ± 0.071	0.909 ± 0.055	0.783 ± 0.027
Cc1cncc2cccc(S(=O)(=O)N3CCCN(C(=O)CN)C[C@@H]3C)c12 [Rho Kinase Inhibitor IV]	1.05 ± 0.12	0.809 ± 0.065	0.669 ± 0.031
O=C1NC(=O)C(c2cn(CCCO)c3ncccc23)=C1c1cnccn1 [GSK-3b Inhibitor XI]	1.02 ± 0.054	0.915 ± 0.075	0.757 ± 0.046
NCCNc1ncc(C(N)=O)c(Nc2cccc(C(F)(F)F)c2)n1 [Syk Inhibitor II]	0.974 ± 0.079	0.949 ± 0.058	0.773 ± 0.048
CCCCc1c(-c2ccc(OC)cc2)[nH]c2nccnc12 [Aloisine, RP106]	0.897 ± 0.069	0.929 ± 0.046	0.819 ± 0.05
NC(N)=NCCNS(=O)(=O)c1cccc2cnccc12 [HA 1004, Dihydrochloride]	1.01 ± 0.1	0.851 ± 0.066	0.756 ± 0.015
COc1cc2ncn(-c3cc(OCc4ccccc4S(C)(=O)=O)c(C#N)s3)c2cc1OC [IKK-3 Inhibitor IX]	1.02 ± 0.11	0.843 ± 0.084	0.764 ± 0.036
CC[C@H](CO)Nc1nc(NCc2ccc(-c3ccccn3)cc2)c2ncn(C(C)C)c2n1 [CR8, (R)-Isomer]	0.297 ± 0.51	0.0971 ± 0.02	0.0846 ± 0.015
NS(=O)(=O)c1ccc(N=Nc2c(O)[nH]c3ccc(Br)cc23)cc1 [Cdk2 Inhibitor II]	1.22 ± 0.2	0.839 ± 0.084	0.825 ± 0.052
CCN(CC)CCCCN1c2ccccc2Oc2ccc(Cl)cc21 [Akt Inhibitor X]	0.889 ± 0.093	0.848 ± 0.089	0.77 ± 0.061
CCCC(=O)Oc1ccc2[nH]c(C(=O)c3cc4ccccc4[nH]3)cc2c1 [PDGF Receptor Tyrosine Kinase Inhibitor II]	1.01 ± 0.064	0.812 ± 0.097	0.77 ± 0.025
COc1ccc(CNC(=O)Nc2ncc([N+](=O)[O-])s2)cc1 [GSK-3b Inhibitor VIII]	0.978 ± 0.09	0.82 ± 0.048	0.713 ± 0.049
O=c1c2ccccc2[nH]c(=S)n1CCN1CCC(=C(c2ccc(F)cc2)c2ccc(F)cc2)CC1 [Diacylglycerol Kinase Inhibitor II]	0.995 ± 0.097	0.867 ± 0.094	0.768 ± 0.07
Cn1cc(C2=C(c3cn(CCCSC(=N)N)c4ccccc34)C(=O)NC2=O)c2ccccc21	0.967 ± 0.2	0.834 ± 0.1	0.733 ± 0.062
COc1cc(Nc2ncc3ccn(-c4cccc(CCC#N)c4)c3n2)cc(OC)c1OC [Keratinocyte Differentiation Inducer]	1.02 ± 0.058	0.173 ± 0.21	0.459 ± 0.35
CC(C)n1cnc2c(NCc3ccccc3)nc(NCCCO)nc21 [Bohemine]	1.03 ± 0.066	0.9 ± 0.074	0.797 ± 0.029
CC[C@@H](CO)Nc1nc(NCc2ccc(-c3ccccn3)cc2)c2ncn(C(C)C)c2n1 [CR8, (S)-Isomer]	0.107 ± 0.035	0.0828 ± 0.015	0.0705 ± 0.018
Cc1ncc2ccccc2c1C#N [4-Cyano-3-methylisoquinoline]	0.955 ± 0.066	0.917 ± 0.06	0.828 ± 0.032
O=Nc1c(-c2c(O)[nH]c3cc(Br)ccc23)[nH]c2ccccc12 [GSK-3 Inhibitor IX]	0.935 ± 0.077	0.779 ± 0.036	0.599 ± 0.044
CCCCn1c2ccc(O)cc2c2c3c(c(-c4ccccc4Cl)cc21)C(=O)NC3=O [Wee1 Inhibitor II]	0.754 ± 0.44	0.876 ± 0.086	0.748 ± 0.1
C[S+]([O-])c1ccc(-c2nc(-c3ccc(F)cc3)c(-c3ccncc3)[nH]2)cc1 (stereo unspecified)	0.994 ± 0.062	0.921 ± 0.054	0.751 ± 0.048
O=[N+]([O-])c1ccc(-c2nc(-c3ccc(F)cc3)c(-c3ccncc3)[nH]2)cc1	1.05 ± 0.089	0.774 ± 0.031	0.693 ± 0.039
O=C1C(=Cc2ccc(O)cc2)C2=Nc3ccccc3C2=C1C1=C2C(=Nc3ccccc32)C(=Cc2ccc(O)cc2)C1=O [Scytonemin, Lyngbya sp.]	0.834 ± 0.054	0.986 ± 0.052	0.821 ± 0.089
NC(=O)c1ccc2nc(-c3ccc(Oc4ccc(Cl)cc4)cc3)[nH]c2c1 [Chk2 Inhibitor II]	1.05 ± 0.097	0.778 ± 0.061	0.681 ± 0.027
